The target of assay [1] is T1, Muscle, skeletal receptor tyrosine-protein kinase (Homo sapiens) (UniProt O15146).
T1 sequence (whole entry): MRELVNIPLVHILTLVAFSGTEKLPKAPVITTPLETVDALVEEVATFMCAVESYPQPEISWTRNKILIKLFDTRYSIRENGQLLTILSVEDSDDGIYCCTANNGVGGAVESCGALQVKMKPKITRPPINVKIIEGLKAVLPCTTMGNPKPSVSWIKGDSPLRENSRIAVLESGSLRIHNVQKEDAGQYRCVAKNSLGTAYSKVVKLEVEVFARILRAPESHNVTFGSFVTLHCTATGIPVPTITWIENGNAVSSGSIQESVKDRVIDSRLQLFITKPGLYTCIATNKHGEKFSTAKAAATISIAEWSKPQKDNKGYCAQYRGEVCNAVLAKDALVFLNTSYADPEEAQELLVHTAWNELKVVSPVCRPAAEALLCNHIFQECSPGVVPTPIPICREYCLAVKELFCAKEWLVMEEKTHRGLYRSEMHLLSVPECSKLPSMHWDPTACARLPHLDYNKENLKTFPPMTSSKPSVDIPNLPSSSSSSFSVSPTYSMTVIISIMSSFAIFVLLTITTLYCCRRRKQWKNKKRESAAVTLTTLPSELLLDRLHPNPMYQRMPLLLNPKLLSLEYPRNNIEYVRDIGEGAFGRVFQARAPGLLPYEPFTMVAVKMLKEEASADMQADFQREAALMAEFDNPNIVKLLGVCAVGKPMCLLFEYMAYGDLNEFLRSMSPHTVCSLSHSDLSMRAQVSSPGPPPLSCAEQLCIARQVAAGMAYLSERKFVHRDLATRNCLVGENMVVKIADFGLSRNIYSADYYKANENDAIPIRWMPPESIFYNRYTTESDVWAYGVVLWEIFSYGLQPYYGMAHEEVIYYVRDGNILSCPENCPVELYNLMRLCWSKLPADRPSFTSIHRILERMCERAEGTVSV
The conditions noted are these: at 1 µM.

For assay [2], the target named is T1, Muscle, skeletal receptor tyrosine-protein kinase (Homo sapiens). The conditions noted are these: at 10 µM.
For assay [3], the target named is T2, Serine/threonine-protein kinase Nek11 (Homo sapiens) (UniProt Q8NG66).
T2 sequence (whole entry): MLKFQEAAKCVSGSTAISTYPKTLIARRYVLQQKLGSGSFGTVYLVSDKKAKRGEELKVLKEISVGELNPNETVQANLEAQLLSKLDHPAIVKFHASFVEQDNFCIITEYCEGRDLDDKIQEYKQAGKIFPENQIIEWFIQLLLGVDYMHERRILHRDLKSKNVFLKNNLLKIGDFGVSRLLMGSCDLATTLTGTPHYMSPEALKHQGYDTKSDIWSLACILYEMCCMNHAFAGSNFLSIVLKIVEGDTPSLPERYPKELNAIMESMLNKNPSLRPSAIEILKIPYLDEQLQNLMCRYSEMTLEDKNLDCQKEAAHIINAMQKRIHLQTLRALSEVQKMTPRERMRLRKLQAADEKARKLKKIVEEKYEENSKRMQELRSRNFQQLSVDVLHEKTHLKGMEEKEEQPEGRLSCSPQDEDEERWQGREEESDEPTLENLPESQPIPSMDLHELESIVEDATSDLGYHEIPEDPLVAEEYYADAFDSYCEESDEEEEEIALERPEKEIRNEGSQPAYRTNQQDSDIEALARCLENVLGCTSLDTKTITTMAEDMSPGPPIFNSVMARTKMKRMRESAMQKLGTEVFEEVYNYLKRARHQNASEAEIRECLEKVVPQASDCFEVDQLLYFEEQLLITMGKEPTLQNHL
The conditions noted are these: at 1 µM.

Assay [4] concerns the target T2, Serine/threonine-protein kinase Nek11 (Homo sapiens). The conditions noted are these: at 10 µM.
Assay [5] has as its target T3, Serine/threonine-protein kinase Nek2 (Homo sapiens) (UniProt P51955).
T3 sequence (whole entry): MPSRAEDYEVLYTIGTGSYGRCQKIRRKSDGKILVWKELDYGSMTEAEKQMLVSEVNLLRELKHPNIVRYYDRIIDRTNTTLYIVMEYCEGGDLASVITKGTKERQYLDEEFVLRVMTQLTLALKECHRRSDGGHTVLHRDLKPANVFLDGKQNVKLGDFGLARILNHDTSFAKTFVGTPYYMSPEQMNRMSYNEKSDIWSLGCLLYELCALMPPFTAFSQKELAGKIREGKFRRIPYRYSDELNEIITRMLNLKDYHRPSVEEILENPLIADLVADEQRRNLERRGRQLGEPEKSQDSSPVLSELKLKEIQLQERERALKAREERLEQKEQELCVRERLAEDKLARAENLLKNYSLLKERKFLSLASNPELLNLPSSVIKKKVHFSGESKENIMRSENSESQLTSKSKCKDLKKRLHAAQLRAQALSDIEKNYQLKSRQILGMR
The conditions noted are these: at 1 µM.

The target of assay [6] is T3, Serine/threonine-protein kinase Nek2 (Homo sapiens). Particulars: at 10 µM.
Assay [7] deals with T4, Serine/threonine-protein kinase Nek3 (Homo sapiens) (UniProt P51956).
T4 sequence (whole entry): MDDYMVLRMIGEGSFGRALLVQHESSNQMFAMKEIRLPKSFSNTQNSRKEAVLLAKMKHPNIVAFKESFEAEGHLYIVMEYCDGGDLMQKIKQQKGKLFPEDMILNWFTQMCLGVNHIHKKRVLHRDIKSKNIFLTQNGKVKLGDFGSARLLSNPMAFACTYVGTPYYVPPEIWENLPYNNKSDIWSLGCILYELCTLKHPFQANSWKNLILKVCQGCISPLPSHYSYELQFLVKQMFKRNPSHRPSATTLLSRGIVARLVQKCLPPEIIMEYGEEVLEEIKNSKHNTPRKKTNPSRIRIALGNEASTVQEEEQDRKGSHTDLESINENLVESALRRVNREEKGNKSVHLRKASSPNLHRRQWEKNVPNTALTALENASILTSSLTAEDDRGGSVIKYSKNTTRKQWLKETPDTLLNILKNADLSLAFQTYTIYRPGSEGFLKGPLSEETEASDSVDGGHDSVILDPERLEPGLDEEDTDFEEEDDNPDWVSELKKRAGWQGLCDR
Particulars: at 1 µM.

Assay [8] concerns the target T4, Serine/threonine-protein kinase Nek3 (Homo sapiens). The conditions noted are these: at 10 µM.
Assay [9] has as its target Serine/threonine-protein kinase tousled-like 2 (Homo sapiens) (UniProt Q86UE8). The conditions noted are these: at 1 µM.
Assay [10] shares this target. Particulars: at 10 µM.
Assay [11] concerns the target T5, Testis-specific serine/threonine-protein kinase 1 (Homo sapiens) (UniProt Q9BXA7).
T5 sequence (whole entry): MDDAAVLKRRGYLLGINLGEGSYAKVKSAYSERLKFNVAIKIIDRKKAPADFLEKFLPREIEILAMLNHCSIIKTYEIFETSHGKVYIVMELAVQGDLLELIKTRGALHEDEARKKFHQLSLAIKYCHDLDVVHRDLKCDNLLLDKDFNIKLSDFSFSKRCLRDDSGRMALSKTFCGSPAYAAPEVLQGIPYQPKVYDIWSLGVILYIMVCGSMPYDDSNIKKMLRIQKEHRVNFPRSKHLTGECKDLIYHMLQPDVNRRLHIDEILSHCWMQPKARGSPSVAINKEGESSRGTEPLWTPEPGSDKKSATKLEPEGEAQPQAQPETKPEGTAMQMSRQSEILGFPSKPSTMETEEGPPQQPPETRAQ
Particulars: at 1 µM.

Assay [12] concerns the target T5, Testis-specific serine/threonine-protein kinase 1 (Homo sapiens). Particulars: at 10 µM.
Assay [13] concerns the target T6, Testis-specific serine/threonine-protein kinase 2 (Homo sapiens) (UniProt Q96PF2).
T6 sequence (whole entry): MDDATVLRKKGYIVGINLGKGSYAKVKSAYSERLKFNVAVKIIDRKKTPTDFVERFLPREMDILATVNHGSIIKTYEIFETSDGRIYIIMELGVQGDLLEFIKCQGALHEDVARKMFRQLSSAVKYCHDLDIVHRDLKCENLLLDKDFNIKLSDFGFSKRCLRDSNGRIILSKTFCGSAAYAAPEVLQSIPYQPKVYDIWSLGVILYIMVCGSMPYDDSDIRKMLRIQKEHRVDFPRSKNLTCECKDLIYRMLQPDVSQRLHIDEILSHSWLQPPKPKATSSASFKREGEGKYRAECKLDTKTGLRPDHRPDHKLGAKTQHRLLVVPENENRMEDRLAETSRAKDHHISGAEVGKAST
Particulars: at 10 µM.

In assay [14] the target is T7, Tyrosine-protein kinase Tec (Homo sapiens) (UniProt P42680).
T7 sequence (whole entry): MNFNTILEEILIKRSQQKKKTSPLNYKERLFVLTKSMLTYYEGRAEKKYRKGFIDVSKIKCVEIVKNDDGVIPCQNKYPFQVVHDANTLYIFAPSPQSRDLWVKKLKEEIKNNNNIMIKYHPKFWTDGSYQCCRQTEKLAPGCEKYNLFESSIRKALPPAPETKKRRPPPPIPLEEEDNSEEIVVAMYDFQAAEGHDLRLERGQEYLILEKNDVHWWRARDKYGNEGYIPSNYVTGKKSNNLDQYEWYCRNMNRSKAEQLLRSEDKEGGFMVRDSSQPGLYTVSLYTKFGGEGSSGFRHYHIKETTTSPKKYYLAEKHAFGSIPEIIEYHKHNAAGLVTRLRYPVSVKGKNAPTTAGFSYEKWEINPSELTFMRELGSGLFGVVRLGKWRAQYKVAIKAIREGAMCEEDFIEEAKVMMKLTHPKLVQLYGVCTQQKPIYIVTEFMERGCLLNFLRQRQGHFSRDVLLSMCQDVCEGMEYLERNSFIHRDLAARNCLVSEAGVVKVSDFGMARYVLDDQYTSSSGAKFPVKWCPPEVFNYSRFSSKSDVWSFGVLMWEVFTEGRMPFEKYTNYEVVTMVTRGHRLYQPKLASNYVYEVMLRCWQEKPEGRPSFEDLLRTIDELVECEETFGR
Particulars: at 1 µM.

The target of assay [15] is T7, Tyrosine-protein kinase Tec (Homo sapiens). Particulars: at 10 µM.
The target in assay [16] is Angiopoietin-1 receptor (Homo sapiens) (UniProt Q02763). Particulars: at 1 µM.
Assay [17] has the same target. Particulars: at 10 µM.
Assay [18] has as its target High affinity nerve growth factor receptor (Homo sapiens) (UniProt P04629). Particulars: at 1 µM.
For assay [19] the target is unchanged. The conditions noted are these: at 10 µM.
Assay [20] deals with BDNF/NT-3 growth factors receptor (Homo sapiens) (UniProt Q16620). The conditions noted are these: at 1 µM.
BDNF/NT-3 growth factors receptor (Homo sapiens), sequence (Q16620 32-822 limits assumed): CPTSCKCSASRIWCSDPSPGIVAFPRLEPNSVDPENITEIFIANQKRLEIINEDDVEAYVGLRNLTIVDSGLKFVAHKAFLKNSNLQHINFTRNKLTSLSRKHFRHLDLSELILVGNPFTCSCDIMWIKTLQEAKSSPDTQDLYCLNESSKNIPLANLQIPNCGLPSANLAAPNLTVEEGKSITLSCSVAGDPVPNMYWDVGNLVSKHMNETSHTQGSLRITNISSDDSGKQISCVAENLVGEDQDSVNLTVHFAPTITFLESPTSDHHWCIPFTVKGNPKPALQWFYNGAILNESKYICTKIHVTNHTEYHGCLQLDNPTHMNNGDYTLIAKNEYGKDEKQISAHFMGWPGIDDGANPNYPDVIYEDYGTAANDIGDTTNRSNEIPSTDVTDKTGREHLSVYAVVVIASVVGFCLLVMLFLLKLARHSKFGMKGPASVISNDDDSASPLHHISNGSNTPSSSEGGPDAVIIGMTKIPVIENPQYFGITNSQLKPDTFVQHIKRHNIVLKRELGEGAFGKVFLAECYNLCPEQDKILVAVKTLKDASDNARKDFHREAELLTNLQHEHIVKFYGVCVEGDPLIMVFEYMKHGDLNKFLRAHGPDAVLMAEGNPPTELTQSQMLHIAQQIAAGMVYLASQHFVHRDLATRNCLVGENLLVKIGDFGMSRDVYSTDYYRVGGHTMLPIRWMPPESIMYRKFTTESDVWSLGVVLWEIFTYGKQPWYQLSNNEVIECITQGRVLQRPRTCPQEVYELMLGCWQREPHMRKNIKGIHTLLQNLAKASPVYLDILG

High affinity nerve growth factor receptor (Homo sapiens), sequence (P04629 33-796 limits assumed): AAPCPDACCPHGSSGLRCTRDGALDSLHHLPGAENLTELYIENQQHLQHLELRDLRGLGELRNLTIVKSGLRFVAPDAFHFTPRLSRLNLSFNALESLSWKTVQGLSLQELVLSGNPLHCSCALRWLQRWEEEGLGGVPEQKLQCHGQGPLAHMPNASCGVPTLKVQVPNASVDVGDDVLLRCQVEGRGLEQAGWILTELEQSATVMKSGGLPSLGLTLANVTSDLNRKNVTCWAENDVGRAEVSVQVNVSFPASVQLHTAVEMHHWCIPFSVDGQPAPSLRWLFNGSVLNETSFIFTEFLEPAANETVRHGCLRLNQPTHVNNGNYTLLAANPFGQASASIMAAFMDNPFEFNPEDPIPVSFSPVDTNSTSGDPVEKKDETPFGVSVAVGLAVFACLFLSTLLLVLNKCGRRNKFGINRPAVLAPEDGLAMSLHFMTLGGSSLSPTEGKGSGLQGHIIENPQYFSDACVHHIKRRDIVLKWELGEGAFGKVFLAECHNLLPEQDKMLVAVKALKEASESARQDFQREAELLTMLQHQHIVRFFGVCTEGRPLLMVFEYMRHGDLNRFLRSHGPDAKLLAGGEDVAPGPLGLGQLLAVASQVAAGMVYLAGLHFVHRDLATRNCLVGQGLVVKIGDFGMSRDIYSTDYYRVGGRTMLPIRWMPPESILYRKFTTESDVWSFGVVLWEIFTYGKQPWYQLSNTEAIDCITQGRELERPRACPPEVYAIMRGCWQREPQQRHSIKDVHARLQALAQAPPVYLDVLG
Angiopoietin-1 receptor (Homo sapiens), sequence (Q02763 whole entry): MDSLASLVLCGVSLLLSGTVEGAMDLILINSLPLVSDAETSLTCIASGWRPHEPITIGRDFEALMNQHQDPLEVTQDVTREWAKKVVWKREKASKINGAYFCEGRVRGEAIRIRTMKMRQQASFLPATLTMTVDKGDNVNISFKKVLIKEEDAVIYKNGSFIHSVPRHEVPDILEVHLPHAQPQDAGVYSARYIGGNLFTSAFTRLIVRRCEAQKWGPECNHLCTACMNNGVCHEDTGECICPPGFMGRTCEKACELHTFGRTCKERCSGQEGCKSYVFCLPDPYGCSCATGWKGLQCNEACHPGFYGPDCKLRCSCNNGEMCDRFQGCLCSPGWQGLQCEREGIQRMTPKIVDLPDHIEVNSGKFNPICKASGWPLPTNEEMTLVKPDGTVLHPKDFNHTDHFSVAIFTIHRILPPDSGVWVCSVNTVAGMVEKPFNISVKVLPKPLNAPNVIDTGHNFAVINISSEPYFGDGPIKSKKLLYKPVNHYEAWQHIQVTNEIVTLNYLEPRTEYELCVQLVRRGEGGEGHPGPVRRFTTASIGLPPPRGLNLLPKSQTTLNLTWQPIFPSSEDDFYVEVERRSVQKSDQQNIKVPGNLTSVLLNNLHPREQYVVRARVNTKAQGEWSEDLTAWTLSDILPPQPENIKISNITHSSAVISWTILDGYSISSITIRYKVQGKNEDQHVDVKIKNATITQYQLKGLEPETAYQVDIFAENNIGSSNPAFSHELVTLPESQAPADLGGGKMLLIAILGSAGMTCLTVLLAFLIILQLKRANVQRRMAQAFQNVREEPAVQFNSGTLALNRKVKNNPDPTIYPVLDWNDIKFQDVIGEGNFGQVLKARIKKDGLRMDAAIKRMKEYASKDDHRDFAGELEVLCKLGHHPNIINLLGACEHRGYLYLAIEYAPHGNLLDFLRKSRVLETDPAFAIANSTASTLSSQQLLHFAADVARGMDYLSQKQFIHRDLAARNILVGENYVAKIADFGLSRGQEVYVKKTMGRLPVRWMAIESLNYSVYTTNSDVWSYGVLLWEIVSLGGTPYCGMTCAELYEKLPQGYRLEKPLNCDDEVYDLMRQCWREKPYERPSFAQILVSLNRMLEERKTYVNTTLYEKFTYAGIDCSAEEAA
Serine/threonine-protein kinase tousled-like 2 (Homo sapiens), sequence (Q86UE8 whole entry, looked up): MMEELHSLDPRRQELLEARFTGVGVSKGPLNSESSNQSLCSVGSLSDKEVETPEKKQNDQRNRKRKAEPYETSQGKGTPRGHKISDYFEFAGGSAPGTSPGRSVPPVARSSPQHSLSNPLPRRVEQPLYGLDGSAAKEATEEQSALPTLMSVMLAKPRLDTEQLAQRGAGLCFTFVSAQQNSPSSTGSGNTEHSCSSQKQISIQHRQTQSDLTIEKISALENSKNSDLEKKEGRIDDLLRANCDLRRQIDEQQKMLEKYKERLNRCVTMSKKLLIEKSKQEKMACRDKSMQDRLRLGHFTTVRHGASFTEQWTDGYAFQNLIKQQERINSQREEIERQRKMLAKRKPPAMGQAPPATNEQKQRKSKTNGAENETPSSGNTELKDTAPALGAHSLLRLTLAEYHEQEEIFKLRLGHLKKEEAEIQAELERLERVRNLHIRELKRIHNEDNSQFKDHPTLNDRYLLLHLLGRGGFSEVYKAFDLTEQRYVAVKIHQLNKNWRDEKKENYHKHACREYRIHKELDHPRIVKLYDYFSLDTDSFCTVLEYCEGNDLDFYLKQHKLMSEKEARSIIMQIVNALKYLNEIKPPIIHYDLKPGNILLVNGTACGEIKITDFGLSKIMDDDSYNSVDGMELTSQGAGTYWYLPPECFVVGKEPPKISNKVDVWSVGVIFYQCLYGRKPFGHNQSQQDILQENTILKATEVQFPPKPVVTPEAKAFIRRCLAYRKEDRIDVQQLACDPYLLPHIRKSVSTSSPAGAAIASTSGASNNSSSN

The residual activity is the signal under treatment as a percentage of the control signal. On to `O=C1NC(=O)/C(=C/c2ccc3c(c2)OC(F)(F)O3)S1`, for which the residual activity in assay [1] was 110%; in [2] it was 89%; in assay [3], 80%; in assay [4], 82%; in [5] it was 97%; in assay [6] it was 94%. Besides, the residual activity in assay [7] amounted to 117%; in assay [8], 88%; in assay [9], 112%; in [10], 97%; in [11] it was 99%; in assay [12], 91%. Also, the residual activity was 97% in [13]; 83% in [14]; 80% in [15]; 94% in [16]; 85% in assay [17]; 86% in assay [18]. The residual activity in [19] is 60%; in [20] it was 44%.
On to `CC[n+]1c(/C=C/N(C)c2ccccc2)n(-c2ccccc2)c2ccc(-c3nc4ccccc4s3)cc21`, for which the residual activity in assay [1] was determined as 114%; in assay [2] it was 58%; in assay [3] it was 71%; in assay [4], 99%; in assay [5], 83%; in assay [6] it was 123%. The residual activity amounted to 116% in assay [7]; 92% in assay [8]; 109% in [9]; 80% in assay [10]; 102% in assay [11]; 73% in assay [12]. Further, the residual activity in [13] was found to be 78%; in assay [14], 77%; in assay [15], 27%; in assay [16], 103%; in assay [17] it was 30%; in assay [18], 85%. In addition, the residual activity amounted to 34% in assay [19] and 67% in assay [20].
Take `COc1cc2ncnc(N3CCN(C(=O)Nc4ccc(Oc5ccccc5)cc4)CC3)c2cc1OC`: the residual activity in assay [1] is 71%; in assay [2] it was 49%; in assay [3] it was 110%; in assay [4] it was 115%; in assay [5] it was 81%; in assay [6], 82%. The residual activity in [7] worked out at 110%; in [8] it was 87%; in [9], 88%; in assay [10] it was 88%; in [11], 88%; in [12], 76%. Further, the residual activity in assay [13] stood at 117%; in assay [14], 83%; in assay [15], 98%; in assay [16], 69%; in assay [17] it was 69%; in [18], 71%. Also, the results for the residual activity in assay [19] and in assay [20] were 30% and 39%, respectively.

The record behind these values is ChEMBL document CHEMBL2218924, “A broad activity screen in support of a chemogenomic map for kinase signalling research and drug discovery” (Biochem J, 2013).
